Source: PubChem BioAssay (EPA / NIEHS)
Records with an inconclusive call do not appear. Calls of active or inactive are those of the source. The calls were made as follows, unless noted: active = hit-call score of the fitted dose curve at least 0.9, where 1 is the maximum; inactive = score below 0.9.

Assays:
[1] = CCTE_Mundy_HCI_Cortical_Synap_Neur_Matur_SynapseCount: CCTE's Synaptogenesis and Neurite Maturation Assay in rat cortical cells for Synapse Count, Mundy Lab (AID 2284218)
Procedure, shortened: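 Read-out: synapse number per neuron, automated high-content imaging of fixed cells immunostained for MAP2 and synaptophysin plus Hoechst nuclei. Rat primary cortical cultures, AraC at DIV 5, chemical dosing DIV 7–12. Positive-direction fit relative to DMSO.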

[2] = CCTE_Mundy_HCI_Cortical_Synap_Neur_Matur_NeuriteCount: CCTE's Synaptogenesis and Neurite Maturation Assay in rat cortical cells for Neurite Count, Mundy Lab (AID 2284222);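 as to outcome: exposure from day 7 to day 12 in vitro with readout at day 12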
Procedure, shortened: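 Primary rat cortical cells were plated, treated with AraC at DIV 5, then exposed to chemicals from DIV 7 through DIV 12. After fixation and immunostaining for MAP2 and synaptophysin, imaging quantified neurites, with DMSO as the negative control.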

[3] = CCTE_Mundy_HCI_Cortical_Synap_Neur_Matur_CellBodySpotCount: CCTE's Synaptogenesis and Neurite Maturation Assay in rat cortical cells for Cell Body Spot Count, Mundy Lab (AID 2284223)
Procedure, shortened: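 Chemicals were applied to AraC-treated rat primary cortical cells at DIV 7 and measured at DIV 12. Fixed cells were labelled for MAP2, synaptophysin and nuclei, and high-content imaging gave cell body synaptophysin spot counts per neuron relative to DMSO.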

[4] = CCTE_Mundy_HCI_hNP1_Pro_ResponderAvgInten: CCTE's Proliferation Assay in human neuroprogenitor cells, Mundy Lab (AID 2284224; active = hit-call score of the fitted dose curve at least 0.9, where 1 is the maximum;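 also: human neural progenitor cells hNP1 derived from WA09 embryonic stem cells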)
Procedure, shortened: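 Proliferation read as average intensity of BrdU-positive cells, imaged at 26.25 h post-dosing: chemical exposure started after 40–44 h culture, BrdU during final 4 h, paraformaldehyde fixation. Positive-direction fit relative to DMSO.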

[5] = TAMU_PeakParms_SingleDonor1434_Chronotropy: Texas A&M University (TAMU) 1.5-hr Human Induced Pluripotent Stem Cell (iPSC)-derived Cardiomyocytes Calcium (Ca+2) Flux Assay for Cardiotoxicity: Chronotropy (changes in peak frequency) (AID 2284217); conditions: actives raise or lower the signal
Procedure, shortened: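 iPSC-CMs, donor 1434; 4 conc (0.2–100 uM), 0.5% v/v DMSO, 90 min, 37C/5% CO2; Ca2+ flux fluorescence → peak.freq.avg; peak.freq.avg = 0 dropped; bidirectional fit vs DMSO; EC05 POD.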

[6] = CCTE_Mundy_HCI_hN2_NOG_NeuriteCount: CCTE's Neurite Outgrowth Assay in human hN2 cells for Neurite Count, Mundy Lab (AID 2284219; active = hit-call score of the fitted dose curve at least 0.9, where 1 is the maximum)
Procedure, shortened: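 In this morphology assay, hNP1-derived neurons received test chemical 2 h post-plating and were fixed two days later in warm paraformaldehyde/sucrose containing Hoechst 33342. Neurites, labelled by rabbit anti-βIII-tubulin (1:800) and Alexa Fluor-488 (1:500), were counted automatically.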

[7] = CCTE_Mundy_HCI_hN2_NOG_NeuriteLength: CCTE's Neurite Outgrowth Assay in human hN2 cells for Neurite Length, Mundy Lab (AID 2284220; active = hit-call score of the fitted dose curve at least 0.9, where 1 is the maximum)
Procedure, shortened: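 Read-out is neurite length from high-content imaging of βIII-tubulin/Alexa Fluor-488-labelled neurons, referenced to DMSO controls.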

[8] = CCTE_Mundy_HCI_hN2_NOG_NeuronCount: CCTE's Neurite Outgrowth Assay in human hN2 cells for Neuron Count, Mundy Lab (AID 2284221; active = hit-call score of the fitted dose curve at least 0.9, where 1 is the maximum)
Procedure, shortened: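 Read-out is the number of betaIII-tubulin-positive neurons imaged by automated high-content analysis, with DMSO as negative control.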

## CO/C=C(/C(=O)OC)c1ccccc1Oc1cc(Oc2ccccc2C#N)ncn1
[1]
  AC50: 3.62 µM (active)
[2]
  AC50: 4.78 µM (active)
[3]
  AC50: 5.6 µM (active)

## CC(C)(C)c1ccc(CSc2cnn(C(C)(C)C)c(=O)c2Cl)cc1
[1]
  AC50: 0.000602 µM (active)
[2]
  AC50: 0.00118 µM (active)
[3]
  AC50: 0.00106 µM (active)
[4]
  AC50: 4.85 µM (active)

## COP(=S)(OC)Oc1nc(Cl)c(Cl)cc1Cl
[1]
  AC50: 22.4 µM (active)
[2]
  AC50: 27.9 µM (active)
[3]
  outcome: inactive

## CCCCNC(=O)n1c(NC(=O)OC)nc2ccccc21
[1]
  outcome: inactive
[2]
  outcome: inactive
[3]
  outcome: inactive

## CNC(=O)ON=CC(C)(C)SC
[5]
  outcome: inactive
[1]
  outcome: inactive
[6]
  outcome: inactive
[7]
  outcome: inactive
[8]
  outcome: inactive
[2]
  outcome: inactive
[3]
  outcome: inactive

## C=CCC1=C(C)[C@@H](OC(=O)[C@@H]2[C@@H](C=C(C)C)C2(C)C)CC1=O
[1]
  AC50: 22.2 µM (active)
[2]
  AC50: 23.7 µM (active)
[3]
  AC50: 21.8 µM (active)
[4]
  outcome: inactive

## CCCCNC(=O)OCC#CI
[5]
  outcome: inactive

## Cc1ccc(-c2c(Cl)nc(C#N)n2S(=O)(=O)N(C)C)cc1
[1]
  AC50: 74.3 µM (active)
[2]
  AC50: 80.2 µM (active)
[3]
  AC50: 87.8 µM (active)
[4]
  AC50: 50 µM (active)

## Oc1ccccc1-c1ccccc1
[5]
  AC50: 45.1 µM (active)

## CCCCOC(=O)c1ccccc1C(=O)OCCCC
[1]
  AC50: 50 µM (active)
[2]
  AC50: 85.8 µM (active)
[3]
  AC50: 89.5 µM (active)
